PubChem BioAssay AID624354 (Sanford-Burnham Center for Chemical Genomics, 2012)
Hit rate of the full screen: of about 360,000 compounds, about 3,800 (1.1%) were called active.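 Rule for the calls: active = compounds causing at least 50% loss of cell viability in the single-dose screen, relative to plate controls; inactive = the rest.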 Shown is part of a subset that was picked to be rich in actives.

Test: TRAIL-exposed caspase-8 expressing cell killing – NB7+C8 cells, ATPlite luminescence, TRAIL sensitizer project, primary screen (AID 624354)
Conditions: at 10 µM, stronger effect = higher value

Row | Structure (SMILES) | inhibition (viability loss, TRAIL sensitization)
1 | Cc1ccc(Cc2c(-c3ccccc3)nc3ccc(Cl)cn23)cc1 | 8.97% (inactive)
2 | COc1ccc(C(O)c2nc(-c3ccc4c(c3)OCO4)cs2)cc1 (stereo unspecified) | -6.82% (inactive)
3 | COc1cccc(/C=N/Nc2cc(C)nc(-c3ccccc3O)n2)c1O | 56.9% (active)
4 | O=C(NC1CCCCC1)C(c1cc2ccccc2o1)n1c(=O)c(-c2ccco2)nc2ccccc21 (stereo unspecified) | 1.96% (inactive)
5 | COc1ccc(NC(=O)C2(C)Cc3c(-c4cccc(NC(C)=O)c4)ccnc3O2)cc1OC (stereo unspecified) | 4.61% (inactive)
6 | Cc1ccccc1C(OCCN(C)C)C1CCCCC1 (stereo unspecified) | -0.767% (inactive)
7 | COC(C)(C)[C@]12CC(O)(C(C)C)ON1[C@H]1CCCCC1N2O (stereo partly specified) | -21.2% (inactive)
8 | COc1cccc2c1OCC(C(=O)NCc1ccc(Cl)cc1Cl)=C2 | 12.2% (inactive)
9 | COCc1cc(=O)[nH]c2cc(NC(=O)C(F)(F)F)c(C)cc12 | 1.06% (inactive)
10 | O=C(Nc1ccc(Cl)cn1)c1ccc2c(c1)OCCO2 | 64% (active)
11 | CS(=O)(=O)c1cccc(-c2ccc3nncn3c2)c1 | 1.26% (inactive)
12 | Cc1c(CNCCc2ccccc2)c(C(=O)O)c(C)n1-c1ccccc1 | -25.6% (inactive)
13 | CNC(=O)/C(=C\C=C\c1ccccc1)NC(=O)c1ccc([N+](=O)[O-])cc1 | -5.87% (inactive)
14 | CC(C(=O)Nc1ccccc1-c1ccccc1)N1CCOCC1 (stereo unspecified) | -42% (inactive)
15 | COc1ccc(-c2cc3ccc(OCc4nn[nH]n4)cc3oc2=O)cc1 | 56.7% (active)
16 | Cn1c(=NC(=O)c2cnccn2)sc2ccccc21 | 61.8% (active)
17 | ClC1(Cl)CC1CSc1ncn[nH]1 (stereo unspecified) | -13.6% (inactive)
18 | CC(C)n1cnc2c(NCc3ccccc3)cc(OCC3CCN(C)CC3)cc21 | 54.6% (active)
19 | CCC(=O)N(Cc1cc2ccccc2[nH]c1=O)c1ccc(OC)cc1 | -1.03% (inactive)
20 | CC1CN(C(=O)CCC(=O)NCCCN2CCC(Cc3ccccc3)CC2)c2cc(Cl)ccc2O1 (stereo unspecified) | 40.8% (inactive)
21 | O=C(COc1cccc(F)c1)Oc1ccc(C(=O)c2ccccc2)cc1 | 7.92% (inactive)
22 | Cc1cccc(-n2ncc(Cl)c(Cl)c2=O)c1 | 95.2% (active)
23 | O=C(NCCO)C(=O)NCC(c1ccc2c(c1)OCO2)N1CCN(c2ccc(F)cc2)CC1 (stereo unspecified) | -13% (inactive)
24 | CCOc1ccccc1/C=N/Nc1nc2ccccc2o1 | -8.7% (inactive)

Row | Structure (SMILES) | inhibition (viability loss, TRAIL sensitization)
25 | N#Cc1c(-c2cccs2)nc(SCC(=O)c2ccc(Br)cc2)[nH]c1=O | -12.9% (inactive)
26 | COc1ccccc1-n1nnnc1S(=O)(=O)Cc1ccc(Cl)cc1 | 9% (inactive)
27 | CCCc1cc(=O)[nH]c(SCC(=O)c2c(N)n(CC(C)C)c(=O)n(C)c2=O)n1 | 84.5% (active)
28 | COc1ccc(C(=O)NC(C)Cn2nc(C)cc2C)cc1OC1CCN(C(C)=O)CC1 (stereo unspecified) | 8.29% (inactive)
29 | O=C(CCCCCCCC(=O)N1CCCCC1)N1CCCCC1 | 1.6% (inactive)
30 | COc1ccc(C(=O)NC(C)c2nccs2)cc1OC1CCN(C(C)C)CC1 (stereo unspecified) | -24.4% (inactive)
31 | COC(=O)c1ccccc1N=Nc1c(C)[nH][nH]c1=O | -4% (inactive)
32 | CCOC(=O)C(=Cc1ccccc1)C(=O)c1ccccc1 | 18.2% (inactive)
33 | Cc1nn(-c2ccccc2)nc1C(=O)OCC(=O)N1CCCCC1C (stereo unspecified) | 10.3% (inactive)
34 | O=C(CN1C(=O)c2cccnc2Oc2ccc(Cl)cc21)Nc1ccc(F)cc1 | 4.45% (inactive)
35 | Cc1noc(C)c1NC(=O)N(C)C[C@@H]1Oc2cc(Br)ccc2S(=O)(=O)N([C@@H](C)CO)C[C@H]1C | 8.07% (inactive)
36 | COc1cc(NC(=O)c2ccccc2)c(OC)cc1NC(=O)Cc1ccccc1 | -3.72% (inactive)
37 | CSc1cc(C)[nH]c(=O)n1 | -4.86% (inactive)
38 | CCOC(=O)C1=C(C)NC(C)=C(C(=O)OCC)C1C1=COCCO1 | -19.1% (inactive)
39 | Cc1c(C2=CCN(S(=O)(=O)c3ccc(Cl)cc3)CC2)c2ccccc2n1C | 9.41% (inactive)
40 | CCn1c(NC(=O)c2nn(C)cc2Br)nc2ccccc21 | 16.9% (inactive)
41 | Cc1cccc(/C(N)=N/OC(=O)c2ccccc2Cl)c1 | 60.5% (active)
42 | COC(=O)[C@@]1(Sc2ccc(C)cc2)CC(=O)N(c2cccc(SC)c2)[C@@H]1c1ccccc1 | 24.6% (inactive)
43 | CCOC(=O)c1c(C)[nH]c2c1-c1ccccc1C(=O)C2=O | 94% (active)
44 | O=C(NCCCN1CCCCC1)C1CC(=O)N(CCc2ccccc2)C1 (stereo unspecified) | 1% (inactive)
45 | Cc1ccc(NC(=O)CCCNC(=O)c2ccc(Cl)cc2)cc1S(=O)(=O)N1CCOCC1 | 3.06% (inactive)
46 | O=C1/C(=C\c2ccc([N+](=O)[O-])cc2)CS(=O)(=O)C/C1=C/c1ccc([N+](=O)[O-])cc1 | 91.8% (active)
47 | CN1CCC(OC(=O)COc2ccc(Cl)cc2Cl)CC1 | -7.75% (inactive)
48 | CN(C(=O)CSc1cccc[n+]1[O-])C1CCCCC1 | 9.54% (inactive)

Row | Structure (SMILES) | inhibition (viability loss, TRAIL sensitization)
49 | CN(C)C(=O)c1cccc(-c2cnc3c(NC=O)cc(-c4ccc(F)cc4)cn23)c1 | 16.1% (inactive)
50 | CC(C)C[C@@H](COc1ccccc1)N1CCN(CC(C)C)CCC1=O | -6.68% (inactive)
51 | Cn1c(N)c(C(=O)COC(=O)/C=C/c2ccc(OC(F)F)cc2)c(=O)n(C)c1=O | -6.75% (inactive)
52 | CCOc1ccc(-c2cc(C(=O)N/N=C/c3ccc(O)cc3)c3ccccc3n2)cc1 | 72.3% (active)
53 | CCOc1ccc(N(CC(=O)NC2CCCCCC2)S(=O)(=O)c2c(C)[nH]c(=O)[nH]c2=O)cc1 | 11.6% (inactive)
54 | O=C(CSC(=S)N1CCCCC1)c1c(F)cccc1F | 3.44% (inactive)
55 | COc1ccc(CCNC(=O)CN(c2ccccc2)S(C)(=O)=O)cc1OC | -3.49% (inactive)
56 | CCOC(=O)c1c(NC(=O)CCl)sc(C(=O)N(CC)CC)c1C | 92.5% (active)
57 | O=C(Nc1cccc(C(F)(F)F)c1)c1ccc(N2CCNCC2)c([N+](=O)[O-])c1 | 35.7% (inactive)
58 | O=C(NNS(=O)(=O)c1ccccc1)c1cnn(-c2ccc(Cl)cc2)c1C(F)(F)F | 18.4% (inactive)
59 | O=C(CC(O)(C(F)(F)F)C(F)(F)F)Nc1ccc(Cl)c(Cl)c1 | 62.6% (active)
60 | CCc1nc2ccc(C(=O)Nc3cccc(OC)c3)cn2c1N(CCC(C)C)CCN(C)C | 15.5% (inactive)
61 | CC(=O)Nc1cccc(C(=O)OCN2C(=O)c3ccccc3C2=O)c1 | -5.54% (inactive)
62 | COc1ccc(C(=O)Nc2ccc(-n3nncc3C(C)(C)C)cc2)cc1 | -20.3% (inactive)
63 | CCC1Oc2ccccc2N(CC(=O)NCCCN2CCN(CC)CC2)C1=O (stereo unspecified) | -10.7% (inactive)
64 | COc1ccc(N(C)S(=O)(=O)c2cccc3nsnc23)cc1 | -0.348% (inactive)
65 | COc1cccc(-c2ccc(SCC(=O)N3CCN(c4ccccc4)CC3)nn2)c1 | 6.26% (inactive)
66 | Clc1ccc(Nc2ccc3ccccc3n2)cc1 | 22.5% (inactive)
67 | O=C(/C=C/Nc1ccc(S(=O)(=O)Nc2cnc3ccccc3n2)cc1)c1cccnc1 | -7.32% (inactive)
68 | CCCn1nc(Oc2nc(NC(C)C)nc(N(C)C)n2)ccc1=O | -7.89% (inactive)
69 | COc1ccc2nc(Nc3nc(-c4cc5ccccc5oc4=O)cs3)sc2c1 | 69.2% (active)
70 | Oc1ccc(/C=N/Nc2nc(-c3ccccc3F)nc3ccccc23)c(O)c1 | 60.2% (active)
71 | CC(C)(C)OC(=O)C[C@@H]1C/C=C\C[C@@H](CC(=O)N[C@H](CO)Cc2ccccc2)C(=O)NC[C@@H](c2ccccc2)OC1=O | 3.83% (inactive)
